# Test results published in PubChem BioAssay AID1069 (NMMLSC, 2008).
# Values without a mark were called inactive. Active and inactive are the calls of the source.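 Rule for the calls: active = high combined rank on largest and smallest cell-count-weighted shift across three tests, rank score above 45, floors 50 and 25 (some results past the limit were not filed as active); inactive = the rest.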
# Assay: activators of LNCaP cell differentiation, retest, confirmation, side scatter shift, flow cytometry (AID 1069);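 note: LNCaP human prostate cancer cells in low-serum medium with charcoal-stripped FBS; percent of cells with raised granularity gated so DMSO controls show 10%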
# Conditions: 4 d, at 100 µM, active compounds read high
row,SMILES,side scatter shift
1,Cc1cc(=O)n2nc(N3CCCC(C(=O)NCCCN4CCc5ccccc5C4)C3)sc2n1 (stereo not drawn),17.4%
2,Cc1nnc(NCc2n[nH]c(=O)c3ccccc23)c2ccccc12,46.8%
3,O=C(CCn1c(=O)[nH]c2ccccc2c1=O)NCCCN1CCN(c2cccc(Cl)c2)CC1,35.7%
4,COc1ccc2c(c1OC)C(=O)N(C(C)C(=O)O)C2=O (stereo not drawn),17.9%
5,COc1ccc(Nc2nc(N)nc(CN3CCC(Cc4ccccc4)CC3)n2)cc1,16.7%
6,CCOC(=O)C1=C(C)Nc2nc(SC)nn2C1c1ccc(C(=O)OC)cc1 (stereo not drawn),7.7%
7,Cn1nc(-c2ccc(Cl)cc2)c2cc(C(=O)NCCN3CCOCC3)sc21,30%
8,O=C(NCCCN1CCN(c2cccc(Cl)c2)CC1)c1ccc(N2CCCC2=O)cc1,7.7%
9,COc1ccc(S(=O)(=O)Nc2ccc(F)c(Cl)c2)cc1OC,44.4%
10,CCOC(=O)C1CCN(S(=O)(=O)c2ccc(-c3nc4ccccc4s3)s2)CC1,25.7%
11,Oc1c(CN2CCCCC2)cc(COCc2ccccc2)c2cccnc12,5.7% (active)
12,CC(C)N1CCC2(CC1)N=C(c1ccc3c(c1)OCO3)CC(c1cc(Cl)ccc1O)N2 (stereo not drawn),26.1%
13,O=C(NCCCN1CCN(c2ccccc2F)CC1)C1CCN(S(=O)(=O)N2CCOCC2)CC1,19.9%
14,Cc1oc(-c2ccc(Cl)cc2)nc1CN1CCCC(C(=O)N2CCN(C(=O)c3ccco3)CC2)C1 (stereo not drawn),42.1%
15,Cc1ccc2[nH]c(=O)c3cc(C(=O)N(C)Cc4ccco4)sc3c2c1,4.2%
16,CCc1ncc(C(O)c2cccc(OC)c2OC)n1C (stereo not drawn),1.4%
17,Cc1cccc(N2CCN(C(=O)CCNC(=O)Cn3ccc4ccccc4c3=O)CC2)c1C,0%
18,COc1ccccc1N1CCN(c2nc3ccccc3nc2C(C#N)C(=O)OC(C)C)CC1 (stereo not drawn),78.2% (active)
19,O=C(NCc1ccc(Cl)cc1)c1noc2c1CCCC2,8%
20,Cc1ccc2c(c1)-c1c(cnn1CC(=O)Nc1ccccc1N1CCN(C)CC1)CO2,9.6% (active)
21,COc1ccc2nc3oc(C(=O)NCc4cccs4)cc3cc2c1,3.9%
22,COc1ccccc1N1CCN(C(=O)CCn2c(=O)[nH]c3ccsc3c2=O)CC1,19.4%
23,CN(C)CCCN1c2ccccc2CCc2ccc(Cl)cc21,20.9% (active)
